This is part of a sample that, as a whole, favours compounds with a hit. Of some 83,000 tested, about 20% had one in any assay.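 Cell lines were cultured in 96-well plates, exposed to a single compound concentration, and assessed for percent growth 48 hours later.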 Unmarked numbers belong to inactive results. Activity calls are given as the source filed them. How the source made its calls: active means growth percent below 10; inactive means the rest.
Columns and labels:
Assay in all cases: NCI-60 one-dose screen, 48 h (100 = growth as untreated, 0 = no growth, -100 = all killed)
SK-MEL-2 melanoma = conditions: 10 µM
EKVX NSCLC = conditions: 10 µM
SN12C renal = conditions: 10 µM
UO-31 renal = conditions: 10 µM
TK-10 renal = conditions: 10 µM unless noted
ACHN renal = conditions: 10 µM
CAKI-1 renal = conditions: 10 µM
A498 renal = conditions: 10 µM
CCRF-CEM leukemia = conditions: 10 µM
MOLT-4 leukemia = conditions: 10 µM
SR leukemia = conditions: 10 µM
RPMI-8226 leukemia = conditions: 10 µM
OVCAR-5 ovarian = conditions: 10 µM
SK-OV-3 ovarian = conditions: 10 µM
IGROV1 ovarian = conditions: 10 µM
OVCAR-3 ovarian = conditions: 10 µM
HS 578T breast = conditions: 10 µM
NCI/ADR-RES ovarian = conditions: 10 µM
OVCAR-4 ovarian = conditions: 10 µM
OVCAR-8 ovarian = conditions: 10 µM

## COC(=O)/C=C\C(=O)OC
SK-MEL-2 melanoma
  growth: 114%
EKVX NSCLC
  growth: 122%
SN12C renal
  growth: 102%
UO-31 renal
  growth: 81.1%
TK-10 renal
  growth: 109%
ACHN renal
  growth: 113%
CAKI-1 renal
  growth: 112%
A498 renal
  growth: 104%
CCRF-CEM leukemia
  growth: 110%
MOLT-4 leukemia
  growth: 87.8%
SR leukemia
  growth: 103%
RPMI-8226 leukemia
  growth: 114%
OVCAR-5 ovarian
  growth: 116%
SK-OV-3 ovarian
  growth: 118%
IGROV1 ovarian
  growth: 113%
OVCAR-3 ovarian
  growth: 119%
HS 578T breast
  growth: 113%
NCI/ADR-RES ovarian
  growth: 111%

## Cc1cc(C(O)(c2ccc(Nc3ccccc3)cc2)c2ccc(Nc3ccc(S(=O)(=O)O)cc3)cc2)ccc1N (stereo not given)
SK-MEL-2 melanoma
  growth: -33.1% (active)
EKVX NSCLC
  growth: 9.86% (active)
SN12C renal
  growth: 22.5%
UO-31 renal
  growth: 3.47% (active)
TK-10 renal
  growth: 7.3% (active)
ACHN renal
  growth: -13.2% (active)
CAKI-1 renal
  growth: 31.7%
A498 renal
  growth: 2.33% (active)
CCRF-CEM leukemia
  growth: 2.35% (active)
MOLT-4 leukemia
  growth: 8.2% (active)
SR leukemia
  growth: 7.14% (active)
RPMI-8226 leukemia
  growth: -28.8% (active)
OVCAR-5 ovarian
  growth: -65.8% (active)
OVCAR-4 ovarian
  growth: -5.82% (active)
SK-OV-3 ovarian
  growth: 31.3%
IGROV1 ovarian
  growth: 5.51% (active)
OVCAR-3 ovarian
  growth: -29.1% (active)
HS 578T breast
  growth: 1.91% (active)
NCI/ADR-RES ovarian
  growth: 18.8%

## CCOC(=O)Nc1nn[nH]n1
SK-MEL-2 melanoma
  growth: 109%
EKVX NSCLC
  growth: 112%
SN12C renal
  growth: 103%
UO-31 renal
  growth: 96.6%
TK-10 renal
  growth: 114%
ACHN renal
  growth: 100%
CAKI-1 renal
  growth: 113%
A498 renal
  growth: 83.8%
CCRF-CEM leukemia
  growth: 95%
MOLT-4 leukemia
  growth: 98.4%
SR leukemia
  growth: 103%
RPMI-8226 leukemia
  growth: 106%
OVCAR-5 ovarian
  growth: 92.3%
OVCAR-4 ovarian
  growth: 111%
SK-OV-3 ovarian
  growth: 116%
IGROV1 ovarian
  growth: 110%
OVCAR-3 ovarian
  growth: 103%
HS 578T breast
  growth: 93.7%
NCI/ADR-RES ovarian
  growth: 103%

## c1cc[n+](C2c3ccccc3C([n+]3ccccc3)c3ccccc32)cc1 (stereo not given)
SK-MEL-2 melanoma
  growth: 92.8%
EKVX NSCLC
  growth: 48.3%
SN12C renal
  growth: 26.7%
UO-31 renal
  growth: 61.8%
TK-10 renal
  growth: 52%
ACHN renal
  growth: 91.8%
CAKI-1 renal
  growth: 87.3%
A498 renal
  growth: 94.9%
CCRF-CEM leukemia
  growth: -42.3% (active)
MOLT-4 leukemia
  growth: 86.5%
SR leukemia
  growth: 50.6%
OVCAR-8 ovarian
  growth: 46.8%
OVCAR-5 ovarian
  growth: 95%
OVCAR-4 ovarian
  growth: 75.3%
SK-OV-3 ovarian
  growth: 92.5%
IGROV1 ovarian
  growth: 30.4%
OVCAR-3 ovarian
  growth: 77.1%
NCI/ADR-RES ovarian
  growth: 106%

## CCOC(=O)/C(=C/c1ccc(OC)cc1)N(CC)CC
SK-MEL-2 melanoma
  growth: 103%
EKVX NSCLC
  growth: 106%
SN12C renal
  growth: 102%
UO-31 renal
  growth: 92.9%
TK-10 renal
  growth: 107%
ACHN renal
  growth: 113%
CAKI-1 renal
  growth: 103%
A498 renal
  growth: 109%
CCRF-CEM leukemia
  growth: 100%
MOLT-4 leukemia
  growth: 99%
RPMI-8226 leukemia
  growth: 102%
OVCAR-8 ovarian
  growth: 99.9%
OVCAR-5 ovarian
  growth: 113%
OVCAR-4 ovarian
  growth: 116%
SK-OV-3 ovarian
  growth: 116%
IGROV1 ovarian
  growth: 106%
OVCAR-3 ovarian
  growth: 106%
HS 578T breast
  growth: 93.7%
NCI/ADR-RES ovarian
  growth: 107%

## O=[N+]([O-])c1cccc(N=Nc2ccc(O)cc2O)c1
SK-MEL-2 melanoma
  growth: 79.8%
EKVX NSCLC
  growth: 69.9%
SN12C renal
  growth: 79.6%
UO-31 renal
  growth: 57.3%
TK-10 renal
  growth: 65.7%
ACHN renal
  growth: 78.7%
CAKI-1 renal
  growth: 39.1%
A498 renal
  growth: 66.9%
MOLT-4 leukemia
  growth: 50.2%
SR leukemia
  growth: 43.1%
RPMI-8226 leukemia
  growth: 29.6%
OVCAR-8 ovarian
  growth: 74.3%
OVCAR-5 ovarian
  growth: 143%
OVCAR-4 ovarian
  growth: 62.3%
SK-OV-3 ovarian
  growth: 101%
IGROV1 ovarian
  growth: 83.6%
OVCAR-3 ovarian
  growth: 62.4%
HS 578T breast
  growth: 72.7%
NCI/ADR-RES ovarian
  growth: 88.8%

## CCN(CC)CCNc1ccc(CO)c2sc3ccccc3c(=O)c12
SK-MEL-2 melanoma
  growth: 45.4%
EKVX NSCLC
  growth: 65.6%
SN12C renal
  growth: 37.5%
UO-31 renal
  growth: 25.5%
TK-10 renal
  growth: 46.4%
ACHN renal
  growth: 20.4%
CAKI-1 renal
  growth: 43.2%
A498 renal
  growth: -17.9% (active)
CCRF-CEM leukemia
  growth: 37%
MOLT-4 leukemia
  growth: 8.97% (active)
RPMI-8226 leukemia
  growth: 37%
OVCAR-8 ovarian
  growth: 31%
OVCAR-5 ovarian
  growth: 53.3%
SK-OV-3 ovarian
  growth: 43.6%
IGROV1 ovarian
  growth: 51.6%
OVCAR-3 ovarian
  growth: 62.8%
HS 578T breast
  growth: 64.8%
NCI/ADR-RES ovarian
  growth: 40.7%

## S=C1CCCCCN1
SK-MEL-2 melanoma
  growth: 105%
EKVX NSCLC
  growth: 98.1%
SN12C renal
  growth: 100%
UO-31 renal
  growth: 82.5%
TK-10 renal
  growth: 109%
ACHN renal
  growth: 99.1%
CAKI-1 renal
  growth: 93.9%
A498 renal
  growth: 101%
CCRF-CEM leukemia
  growth: 107%
SR leukemia
  growth: 102%
RPMI-8226 leukemia
  growth: 98.3%
OVCAR-8 ovarian
  growth: 104%
OVCAR-5 ovarian
  growth: 103%
OVCAR-4 ovarian
  growth: 111%
SK-OV-3 ovarian
  growth: 119%
IGROV1 ovarian
  growth: 110%
OVCAR-3 ovarian
  growth: 115%
NCI/ADR-RES ovarian
  growth: 104%

## COc1cccc(Sc2ccc([N+](=O)[O-])c3no[n+]([O-])c23)c1
SK-MEL-2 melanoma
  growth: 86.2%
EKVX NSCLC
  growth: 91.9%
SN12C renal
  growth: 74.4%
UO-31 renal
  growth: -21.5% (active)
TK-10 renal
  growth: 60.3%
ACHN renal
  growth: 9.88% (active)
CAKI-1 renal
  growth: 64.8%
A498 renal
  growth: 98%
CCRF-CEM leukemia
  growth: -19.5% (active)
MOLT-4 leukemia
  growth: 0.692% (active)
RPMI-8226 leukemia
  growth: 6.99% (active)
OVCAR-8 ovarian
  growth: 53%
OVCAR-5 ovarian
  growth: 60.2%
OVCAR-4 ovarian
  growth: 67.5%
SK-OV-3 ovarian
  growth: 77.9%
OVCAR-3 ovarian
  growth: -61.9% (active)
HS 578T breast
  growth: 67.9%
NCI/ADR-RES ovarian
  growth: 42.5%

## CCOC(=O)Nc1cc2c(c(N)n1)N=C(c1ccccc1)CO2
SK-MEL-2 melanoma
  growth: 19.1%
EKVX NSCLC
  growth: 33.4%
SN12C renal
  growth: 29.3%
UO-31 renal
  growth: 21.3%
TK-10 renal
  growth: 53.3%
ACHN renal
  growth: 49.9%
CAKI-1 renal
  growth: 24.2%
A498 renal
  growth: 52%
CCRF-CEM leukemia
  growth: 13.5%
SR leukemia
  growth: 6.89% (active)
RPMI-8226 leukemia
  growth: 29.3%
OVCAR-8 ovarian
  growth: 14.5%
OVCAR-5 ovarian
  growth: 57.4%
OVCAR-4 ovarian
  growth: 49.4%
SK-OV-3 ovarian
  growth: 22.8%
IGROV1 ovarian
  growth: 25.2%
OVCAR-3 ovarian
  growth: -28.2% (active)
HS 578T breast
  growth: 50.1%
NCI/ADR-RES ovarian
  growth: 13.4%

— PubChem BioAssay (NCI)
